Rows were chosen to be rich in hits. Some 3.2% of all compounds tested hit in one or more screens of this group.
LmPK inhibitor – blocks Leishmania mexicana pyruvate kinase activity | Q27686 | purified LmPK, Kinase-Glo ATP luminescence, 1 h | Potency, µM (highest dose often 57.5 µM), for the others: at the highest dose activity change, negative = inhibition, usual class: inhibitors | hit rate 0.37% among 290,000 | AID 1721
Target sequence (Q27686 whole entry, looked up): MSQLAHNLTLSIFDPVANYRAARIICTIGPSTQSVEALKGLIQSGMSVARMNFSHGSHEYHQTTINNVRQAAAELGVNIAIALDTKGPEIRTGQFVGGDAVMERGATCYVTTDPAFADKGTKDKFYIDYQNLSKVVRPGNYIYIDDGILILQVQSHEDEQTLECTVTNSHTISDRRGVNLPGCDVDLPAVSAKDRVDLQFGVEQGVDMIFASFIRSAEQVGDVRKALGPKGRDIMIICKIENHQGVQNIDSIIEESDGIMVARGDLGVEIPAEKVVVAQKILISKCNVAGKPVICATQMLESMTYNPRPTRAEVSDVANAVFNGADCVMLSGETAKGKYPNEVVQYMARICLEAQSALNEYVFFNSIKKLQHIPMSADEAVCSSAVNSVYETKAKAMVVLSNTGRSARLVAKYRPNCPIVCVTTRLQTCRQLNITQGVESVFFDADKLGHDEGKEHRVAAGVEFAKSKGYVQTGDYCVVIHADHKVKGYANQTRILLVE
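Pyruvate kinase activity monitored as ATP production (luciferase luminescence). Conditions: 0.1 nM enzyme, 0.5 mM PEP, 0.1 mM ADP, 1 h, RT; normalized against uninhibited and no-enzyme wells.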
TbPYK inhibitor – inhibitors of Trypanosoma brucei pyruvate kinase | hit rate 0.12% among 410,000 | AID 624173 | TbPYK enzyme, Kinase-Glo Plus ATP luminescence, 45 min | Q57TT1 | Potency, µM (top dose mostly 76.8 µM), inactives show at the top dose activity, negative = inhibition, usual class: inhibitors; also: nearly all actives have a fitted effect of over 50% in size
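In this concentration-response screen, enzyme-free wells defined baseline while DMSO plates tracked drift. Each reaction combined TbPYK, substrate, compound and 130 uM ADP for 45 min at room temperature. Kinase-Glo Plus luminescence gave the signal.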
RE007 growth inh – less growth of the S. pombe RE007 Vpr strain; hit rate 0.21% among 360,000; Potency, µM (top dose mostly 92.2 µM), inactives show top-dose activity change, negative = less growth, usual class: inhibitors; S. pombe RE007 Vpr strain, BacTiter-Glo ATP luminescence, 24 h; active = well fitted falling curve with a large enough effect; inconclusive = small, poorly fitted or top-dose-only effect; inactive = no such curve, though single readings can be large or run the other way; also: nearly all actives have a fitted effect of over 50% in size
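Fission yeast RE007 carrying one integrated HIV-1 vpr copy, seeded at OD 0.01 in PMG+AL medium with 23 nL pinned compound. Grown 24 h at 30 degrees; viability read by BacTiter-Glo luminescence after 5 min.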
AMA1-RON2 inh – inhibitors of Plasmodium falciparum AMA1-RON2 interaction | AlphaScreen AMA1-biotinylated RON2 peptide binding | Potency, µM (doses to about 58.2 µM), for inactives: at the top dose activity change, negative = inhibition, hits mostly inhibitors | hit rate 0.2% among 360,000 | AID 720542;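 also: 0% = vehicle wells and -100% = peptide control; nearly all actives have a fitted effect of over 45% in size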
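AMA1 (3D7) with his tag at 25 nM final met compounds first, then biotinylated RON2 peptide at 25 nM; detection used donor plus acceptor beads, 10 µg/mL apiece, read by AlphaScreen after 30 min at room temperature.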
Sm TGR block – inhibitors of Schistosoma mansoni thioredoxin glutathione reductase. Q962Y6. purified TGR, DTNB reduction, TNB absorbance 405 nm. Potency, µM (series often up to 114 µM), for the others: at the top dose activity change, negative = inhibition, actives largely listed as inhibitors. hit rate 3% among 360,000; also: nearly all actives have a fitted effect of over 60% in size
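First, TGR (20 nM dispensed) and NADPH were mixed with compound. Second, a 15 min room-temperature incubation followed. Third, further NADPH and then DTNB were added to start the reaction. Finally, TNB absorbance was monitored kinetically.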
Active calls of the source: *; ? = inconclusive; · = no result shown; [ ] = remark or other dose. Unless noted, calls follow the shape of the dose curve; as a rule, active = well fitted curve in the direction sought with a large enough effect; inconclusive = small, poorly fitted or top-dose-only effect, or another doubt; inactive = no such curve, though single readings can be large; an effect the other way counts as inactive or inconclusive. Unless noted, % is scaled to controls: 0 for no effect and ±100 for the full control effect; potency is read from the fitted curve at half-maximal effect.

SMILES	LmPK inhibitor	TbPYK inhibitor	RE007 growth inh	AMA1-RON2 inh	Sm TGR block
N#C/C(=C\c1ccc(OC(=O)c2ccccn2)cc1)C(N)=O	4.6%	-5.1%	-10.0%	-3.5%	39.8µM*
O=C(CC(Nc1ccc(Cl)cc1Cl)C(=O)O)c1ccccc1 (stereo not drawn)	8.8%	-10.3%	-8.1%	-0.9%	3.16µM*
C/C(=N\NC(=O)c1ccoc1C)c1ccccc1	14.1µM*	-17.3%	7.9%	85.2%	-8.4%
CC(C)c1ccc(CN(C(=O)/C=C/c2ccco2)C2CCS(=O)(=O)C2)cc1 (stereo not drawn)	4.0%	-21.6%	4.9%	-3.7%	3.55µM*
CCc1ccccc1Nc1cc(C(=O)NCCc2ccccc2)c2ccccc2n1	·	4.2%	·	·	1.4%
CCOc1ccccc1OCC(=O)NCc1ccco1	10.8%	-6.6%	5.5%	0.0%	20µM*
CC(=O)N1CCN(c2ccc(NC(=S)NC(=O)c3ccc(C)c([N+](=O)[O-])c3)cc2)CC1	-0.3%	-2.0%	-0.9%	45.0%	11.2µM*
Cc1ccc(S(=O)(=O)/C(C#N)=C/c2ccccc2OCc2ccccc2)cc1	3.1%	-0.3%	9.0%	-8.3%[11.6 µM]	-1.8%
Cc1ccc(NC(=O)C2CCCN(c3ncnc4onc(C)c34)C2)cc1Cl (stereo not drawn)	·	-3.4%	·	·	2.6%
CCC(C)/C=C/C1=CC2=C(Cl)C(=O)C3(C)OC(=O)C(C(=O)C(C)C(C)O)C3C2=CO1 (stereo not drawn)	4.4%	3.4%	-18.4%	-11.8%	50.1µM*
O=C1c2cccc(NCCNCCO)c2C(=O)c2cccc(NCCNCCO)c21	·	-9.3%	-24.2%	44.7µM*	·
Cc1cc(Cl)ccc1NC(=O)C1CCN(S(=O)(=O)c2ccc3[nH]c(=O)ccc3c2)CC1	·	-1.2%	·	·	2.2%
COc1ccc(CNC(=O)C2(C)Cc3c(-c4ccc5c(c4)OCO5)ccnc3O2)cc1OC (stereo not drawn)	·	-2.2%	0.3%	-12.9%	·
Cn1c(=O)c(=O)n(C)c2cc(N3CCCC3)c(NS(=O)(=O)c3ccc(Cl)cc3)cc21	10.1%	0.0%	1.3%	-8.7%	50.1µM*
O=C1CC(Sc2nnc(-c3ccccc3)o2)C(=O)N1c1ccccc1 (stereo not drawn)	4.1%	-20.5%	15.8µM*	9.9%	3.55µM*
O=C1CSC(c2ccc3c(c2)OCO3)N1c1ccc(Oc2ccccc2)cc1 (stereo not drawn)	2.6%	·	19.8%[3.69 µM]	-17.2%	31.6µM*
COc1cc(SSc2cc(OC)cc([N+](=O)[O-])c2N)c(N)c([N+](=O)[O-])c1	15.7%	2.82µM*	?	?	-1.0%
CN(Cc1cccnc1)Cc1c(C(=O)N2CCc3ccccc3C2)nc2ccc(Cl)cn12	-5.2%	1.4%	-9.7%	-1.9%	31.6µM*
Cc1c(Cl)cccc1NC(=O)CSc1nc(=O)n(Cc2ccco2)c2c1CCC2	·	-8.1%	·	·	39.8µM*
O=[N+]([O-])c1ccc(C=Nc2cccc3ccccc23)s1	0.6%	-12.7%	22.4µM*	-29.3%	·
Cn1cnc([N+](=O)[O-])c1Sc1nnc(-c2cccnc2)n1C	6.5%	-0.5%	1.6%	6.0%	0.447µM*
Cc1csc(N/N=C\c2cccnc2)n1	9.5%[11.5 µM]	-2.3%	-4.7%	26.6%	22.4µM*
CNc1oc(Cc2ccccc2)nc1S(=O)(=O)c1ccc(Cl)cc1	8.0%	-2.2%	-1.4%	-3.2%	12.6µM*
COc1cccc(NC(=O)C2Cc3ccccc3CN2C(=O)c2ccco2)c1 (stereo not drawn)	-8.1%	2.4%	-5.7%	5.4%	35.5µM*
Cc1c(C(=O)Nc2ccc(F)cc2F)oc2c1-c1nn(Cc3c(F)cccc3Cl)cc1CC2	·	-20.2%	·	·	-0.8%
SMILES	LmPK inhibitor	TbPYK inhibitor	RE007 growth inh	AMA1-RON2 inh	Sm TGR block
Cc1cc(NC(=O)CSc2c(C)[nH]c3ccccc23)no1	7.7%	-16.9%	5.0%	-3.6%	3.8%
Cc1ccc(C(=O)NCC(=O)NCC(=O)OCC(=O)c2ccc(Br)cc2)cc1	-3.0%	4.4%	2.4%	-17.4%	-5.8%
OCC1(Cc2ccccc2)CCCN(Cc2ccc(-c3ccco3)cc2)C1 (stereo not drawn)	3.0%	-4.4%	-18.1%	-10.8%	35.5µM*
COc1ccc(C(C#N)=C2C=CC(=NO)C(C)=C2Cl)cc1	·	-4.3%	2.5%	3.16µM*	·
Cc1nnc(N=c2ssnc2Cl)o1	·	?	17.3%	35.3%	28.2µM*
N#CC(C#N)=c1ccc2c(c1)N1C3=C(CCCC3)CC3CCCCC31N=2 (stereo not drawn)	17.8µM*	?	-8.6%	?	0.4%
COC(=O)Nc1ccc(-c2nc(N3CCOCC3)c3cnn(C4CCN(C(=O)OC)CC4)c3n2)cc1	·	-0.7%	·	·	·
COc1ccc(N2CCN(C(=O)C3CCN(S(=O)(=O)c4cnc[nH]4)CC3)CC2)cc1	·	-4.5%	·	·	-1.8%
CCOc1ccc(OCc2cccc(C(=O)N3CCCC3)c2)cc1	1.6%	-11.8%	13.6%	11.6%	14.2%
COc1ccc(Cl)cc1NC(=S)NN1CCOCC1	0.6%	29.5%	3.5%	?	35.5µM*
O=C(CC1C(=O)NCCN1C/C=C/c1ccccc1)NCCc1ccncc1 (stereo not drawn)	3.1%	4.9%	6.9%	9.5%	-12.5%
CC1(OC(=O)c2ccc(Cl)nc2)C(=O)C=c2cc(-c3ccsc3)ncc2=C1OC(=O)C1CCCC1 (stereo not drawn)	-0.8%[11.5 µM]	·	·	·	·
O=C1C2C3CCC(C3)C2C(=O)N1Cc1ccco1 (stereo not drawn)	2.3%	-1.1%	9.9%	17.2%	-2.3%
CCOC(=O)N1CCc2c(sc3c2c(=O)n(Cc2ccccc2)c(=O)n3Cc2ccccc2Cl)C1	·	0.4%	·	·	1.6%
CCCCCc1cc(O)c2c(c1)OC(C)(C)c1ccc(C)cc1-2	·	8.5%	·	·	·
CCOc1cccc(C=Nc2cc(C)cc(C)c2O)c1O	22.4µM*	-11.1%	3.4%	80.7%	3.98µM*
O=C(Nc1cccc(Cl)c1)Nc1ncc(CCNc2ncnc3ccsc23)s1	·	0.0%	·	·	·
COc1ccc(Cn2nnnc2CN(Cc2cc3cc(C)ccc3[nH]c2=O)C2CCCC2)cc1	5.4%	3.6%	2.1%	-0.2%	35.5µM*
O=C(CSc1ncc2c(n1)-c1ccccc1N(Cc1ccc(Cl)cc1)S2(=O)=O)c1ccc(Cl)cc1	·	-0.2%	·	·	-3.5%
CCOc1ccc(NS(=O)(=O)c2ccc(NS(=O)(=O)c3cccs3)cc2)cc1	3.2%	5.6%	15.2%	-29.6%	2.5%
CCOc1ccc(OCCN2CCCCC2)cc1	-6.5%	28.8%	17.4%	-26.1%	5.3%

Screening data as filed in PubChem BioAssay.
